Measured values from the supplement of paper PMC8728848.
This is one part of a sample in which the strongest signals are shown more often than they occur.

How the values were obtained:
Test in all cases: glycan array binding signal (z-score within array); higher = stronger binding
Conditions in all cases: glycan notation: IUPAC condensed, linker removed
[1] = target: Fuc(a1-2)Gal(b1-3)GlcNAc(b1-3)[Fuc(a1-2)Gal(b1-3)GlcNAc(b1-6)]GalNAc
Procedure, shortened: (§1)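 Glycan array data were curated from 3228 arrays in the Consortium for Functional Glycomics database and kept only where the protein sequence was available. Glycan names were converted to IUPAC-condensed notation, and columns mapping to the same glycan were averaged. The binding signal is a within-array Z-score, averaged across arrays of the same protein sequence at different concentrations or buffers and across linkers. Negative Z-scores can be read as non-binding.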

Fuc(a1-2)Gal(b1-4)Glc6S = target: Fuc(a1-2)Gal(b1-4)Glc6S
Procedure, shortened: as §1

[2] = target: Fuc(a1-2)Gal(b1-4)GlcNAc(b1-2)Man(a1-3)[Fuc(a1-2)Gal(b1-4)GlcNAc(b1-2)Man(a1-6)]Man(b1-4)GlcNAc(b1-4)[Fuc(a1-6)]GlcNAc
Procedure, shortened: as §1

[3] = target: Fuc(a1-2)[Gal(a1-3)]Gal(b1-3)GalNAc
Procedure, shortened: as §1

[4] = target: Fuc(a1-2)[Gal(a1-3)]Gal(b1-4)GlcNAc(b1-3)[Fuc(a1-2)[Gal(a1-3)]Gal(b1-4)GlcNAc(b1-6)]GalNAc
Procedure, shortened: as §1

[5] = target: Fuc(a1-2)[GalNAc(a1-3)]Gal(b1-4)GlcNAc(b1-3)Gal(b1-4)GlcNAc(b1-3)Gal(b1-4)GlcNAc
Procedure, shortened: as §1

[6] = target: Fuc(a1-3)[Gal(b1-4)]Glc6S
Procedure, shortened: as §1

[7] = target: Fuc(a1-3)[Gal(b1-4)]GlcNAc(b1-6)GalNAc
Procedure, shortened: as §1

[8] = target: Fuc(a1-3)[Gal(b1-4)]GlcNAc6S
Procedure, shortened: as §1

Gal(a1-2)Gal = target: Gal(a1-2)Gal
Procedure, shortened: as §1

Gal(a1-4)Gal(b1-4)Glc = target: Gal(a1-4)Gal(b1-4)Glc
Procedure, shortened: as §1

[9] = target: Gal(a1-4)Gal(b1-4)GlcNAc(b1-2)Man(a1-3)[Gal(a1-4)Gal(b1-4)GlcNAc(b1-2)Man(a1-6)]Man(b1-4)GlcNAc(b1-4)GlcNAc
Procedure, shortened: as §1

[10] = target: Gal(b1-3)GlcNAc(b1-2)Man(a1-3)[Gal(b1-3)GlcNAc(b1-2)Man(a1-6)]Man(b1-4)GlcNAc(b1-4)GlcNAc
Procedure, shortened: as §1

[11] = target: Gal(b1-3)GlcNAc(b1-3)Gal(b1-4)GlcNAc(b1-2)Man(a1-3)[Gal(b1-3)GlcNAc(b1-3)Gal(b1-4)GlcNAc(b1-2)Man(a1-6)]Man(b1-4)GlcNAc(b1-4)GlcNAc
Procedure, shortened: as §1

[12] = target: Gal(b1-3)GlcNAc(b1-3)Gal(b1-4)GlcNAc(b1-6)[Gal(b1-3)GlcNAc(b1-3)]Gal(b1-4)Glc
Procedure, shortened: as §1

[13] = target: Gal(b1-3)GlcNAc(b1-3)Gal(b1-4)[Fuc(a1-3)]GlcNAc(b1-6)[Gal(b1-3)GlcNAc(b1-3)]Gal(b1-4)Glc
Procedure, shortened: as §1

[14] = target: Gal(b1-3)GlcNAc(b1-3)GalNAc
Procedure, shortened: as §1

[15] = target: Gal(b1-3)GlcNAc(b1-6)Gal(b1-4)GlcNAc
Procedure, shortened: as §1

[16] = target: Gal(b1-3)[Fuc(a1-4)]GlcNAc(b1-3)Gal(b1-4)[Fuc(a1-3)]GlcNAc
Procedure, shortened: as §1

Gal(b1-4)GlcNAc = target: Gal(b1-4)GlcNAc
Procedure, shortened: as §1

[17] = target: Gal(b1-4)GlcNAc(b1-3)Gal(b1-4)GlcNAc
Procedure, shortened: as §1

[18] = target: Gal(b1-4)GlcNAc(b1-3)Gal(b1-4)GlcNAc(b1-2)[Gal(b1-4)GlcNAc(b1-3)Gal(b1-4)GlcNAc(b1-6)]Man(a1-6)[Gal(b1-4)GlcNAc(b1-3)Gal(b1-4)GlcNAc(b1-2)Man(a1-3)]Man(b1-4)GlcNAc(b1-4)GlcNAc
Procedure, shortened: as §1

[19] = target: Gal(b1-4)GlcNAc(b1-3)Gal(b1-4)GlcNAc(b1-3)Gal(b1-4)GlcNAc(b1-3)Gal(b1-4)GlcNAc(b1-2)Man(a1-3)[Gal(b1-4)GlcNAc(b1-3)Gal(b1-4)GlcNAc(b1-3)Gal(b1-4)GlcNAc(b1-3)Gal(b1-4)GlcNAc(b1-2)Man(a1-6)]Man(b1-4)GlcNAc(b1-4)[Fuc(a1-6)]GlcNAc
Procedure, shortened: as §1

[20] = target: Gal(b1-4)GlcNAc(b1-3)Gal(b1-4)GlcNAc(b1-3)Gal(b1-4)GlcNAc(b1-3)Gal(b1-4)GlcNAc(b1-3)Gal(b1-4)GlcNAc(b1-3)Gal(b1-4)GlcNAc(b1-2)Man(a1-3)[Gal(b1-4)GlcNAc(b1-3)Gal(b1-4)GlcNAc(b1-3)Gal(b1-4)GlcNAc(b1-3)Gal(b1-4)GlcNAc(b1-3)Gal(b1-4)GlcNAc(b1-3)Gal(b1-4)GlcNAc(b1-2)Man(a1-6)]Man(b1-4)GlcNAc(b1-4)GlcNAc
Procedure, shortened: as §1

[21] = target: Gal(b1-4)GlcNAc(b1-3)Gal(b1-4)GlcNAc(b1-3)GalNAc
Procedure, shortened: as §1

[22] = target: Gal(b1-4)GlcNAc(b1-3)GalNAc
Procedure, shortened: as §1

[23] = target: Gal(b1-4)GlcNAc(b1-3)[Gal(b1-4)GlcNAc(b1-6)]Gal(b1-4)GlcNAc
Procedure, shortened: as §1

[24] = target: Gal(b1-4)GlcNAc(b1-6)[Gal(b1-4)GlcNAc(b1-3)]GalNAc
Procedure, shortened: as §1

B1: PX9937J-pdi-523-26-523 (Parabacteroides distasonis) (protein)
chain: EPVSSISDANYWKSPDLFKAFNIGLHGLLRSQSSYNIFVLGEPRSDIYGDQPFGGEATQGVERFSYNTINAEFTGISNFANFYTTLNQINLMIRRTNETDLLGEAEKNYYLGQAYGLRAYIYFHLLRSWGDVIITTEPTLGSELDISHLDKAASPASEVMDLIKKDIDASEKAFGGDYSYKQGKCYWSKPATLMLKGEVYLWSGRQMGGGTGDYTVAKTALQDLQQNGNLKLQEKFTDVFSFNNKENSEMIFALHSGKEDDFMMWRDYNWRNNMVPQREYMAGYCDETGTPFLEIPGYNLQGLMRYQVKKDHYLKSFREGDTRLKGTLKAVYKKHEDGTLEYIAPIQYKFQGTTLEGSNERSWYDDYPIYRYADALLLLAEAKALLGEDPSTEINAVRERAYGSEYFNAHKNEVAYPNDKGSFYNDNPFEAGDENVMEAILKERLREFFFEGKRWYDLRRFGKDYVLKYTTAQESRLLWPINEGALTNNPALKQTPGY
glycan array binding signal (z-score) [1]: -0.127 | glycan array binding signal (z-score) (Fuc(a1-2)Gal(b1-4)Glc6S): -0.759 | glycan array binding signal (z-score) [2]: 0.953 | glycan array binding signal (z-score) [3]: -0.16 | glycan array binding signal (z-score) [4]: -0.426 | glycan array binding signal (z-score) [5]: -0.377 | glycan array binding signal (z-score) [6]: -0.103 | glycan array binding signal (z-score) [7]: -0.093 | glycan array binding signal (z-score) [8]: 5.71 | glycan array binding signal (z-score) (Gal(a1-2)Gal): -0.363 | glycan array binding signal (z-score) (Gal(a1-4)Gal(b1-4)Glc): 0.596 | glycan array binding signal (z-score) [9]: 2.9 | glycan array binding signal (z-score) [10]: -0.12 | glycan array binding signal (z-score) [11]: 3.05 | glycan array binding signal (z-score) [12]: 0.461 | glycan array binding signal (z-score) [13]: -0.698 | glycan array binding signal (z-score) [14]: -0.708 | glycan array binding signal (z-score) [15]: -0.374 | glycan array binding signal (z-score) [16]: -0.34 | glycan array binding signal (z-score) (Gal(b1-4)GlcNAc): 0.078 | glycan array binding signal (z-score) [17]: -0.225 | glycan array binding signal (z-score) [18]: 10.4 | glycan array binding signal (z-score) [19]: 0.026 | glycan array binding signal (z-score) [20]: 8.6 | glycan array binding signal (z-score) [21]: 6.57 | glycan array binding signal (z-score) [22]: -0.086 | glycan array binding signal (z-score) [23]: -0.21 | glycan array binding signal (z-score) [24]: -0.149
